Molecules are shown by their SMILES. Some of the results follow. Entries that show only a call come without a potency. Calls of active or inactive are those of the source. Calls follow the shape of the dose curve; as a rule, active = well fitted inhibition curve with a large enough effect; inconclusive = small, poorly fitted or top-dose-only effect; inactive = flat fitted curve, though single readings scatter.

The nature of the test: Confirmatory Assay for Inhibitors of Human Galactokinase (GALK): Phenol-HRP redox assay counterscreen. Particulars: Phenol red-HRP H2O2 redox cycling, absorbance 600 nm; series mostly up to 115 µM. The source says: NIH Molecular Libraries Probe Production Centers Network [MLPCN] NIH Chemical Genomics Center [NCGC] MLPCN Grant: R03 MH085689-01 Assay Submitter (PI): Kent Lai (University of Utah School of Medicine, 50 N Mario Capecchi Drive, Salt Lake City, UT 84132) NCGC Assay Overview: One mM dithiothreitol (DTT) was used as a reducing agent to maintain the galactokinase (GALK) enzyme in its active form in the GALK qHTS screen (AID: 1868). However, it has been shown that in the presence of DTT a number of compounds also undergo redox recyling, generating a significant amount of H2O2 that can oxidize crucial cysteine residues in the enzyme, leading to and a false-positive result. To evaluate and flag redox recycling compounds for compounds re-acquired from the qHTS screen, an endpoint colorimetric assay developed by Johnston et al. was adopted and optimized for a 1536-well plate format. In brief, the assay detects the presence of H2O2 by following the change in absorbance at 600 nm due to oxidation of phenol red (Sigma, cat# 114537) catalyzed by horseradish peroxidase (HRP; Invitrogen). A stop reagent, 1N NaOH was added prior to reading the absorbance. DMSO and different concentrations of hydrogen peroxide (Sigma, cat# 216763) in the GALK buffer were used as negative and positive controls respectively.
NCGC Assay Protocol Summary: Two uL/well of GALK buffer (20mM HEPES pH8.0, 5 mM MgCl2, 60 mM NaCl, 1 mM DTT, 0.01% BSA final concentration) was dispensed into a 1536-well assay plates (Greiner, black clear bottom plates) with Aurora Discovery BioRAPTR Flying Reagent Dispenser (FRD; Beckton-Dickenson). Compound and control solutions (23 nL each) were transferred to the assay plate in their respective wells using Kalypsys pin tool equipped with a 1536-pin tool head and incubated at room temperature for 30 min. Presence of H2O2 produced by redox cycling compounds was detected by adding 2 uL/well phenol red - HRP detection reagent ([…] phenol red in 1x Hanks Balanced Salt Solution, 25 U/mL HRP final concentrations). After 15 min of room temperature incubation, the reaction was stopped by adding 2 uL/well 1N NaOH and incubated for an additional 1 hr at room temperature. The absorbance at 600 nm was measured using the ViewLux plate reader (Perkin Elmer, Waltham, MA) with 6000 light energy, 2 sec exposure, and 2x binning instrument settings.
For orientation: Counterscreens check selectivity or assay interference.
As for `N#C/C(=C(/O)Cc1cccc2ccccc12)c1nc2ccccc2s1`, the Potency result was “inactive”.
As for `CCS(=O)(=O)C1=NSC2=NC(=O)/C(=C\c3ccc(OS(=O)(=O)c4ccccc4)cc3)C(=N)N21`, the entry is “inactive”.
On to `CCOC(=O)c1c(C)[nH]c2c1-c1ccccc1C(=O)C2=O`, for which the Potency was 1.19 µM (active).
In the case of `O=C(Nc1nnc(S(=O)(=O)N2CCOCC2)s1)c1cccc(Br)c1` it was “inactive”.
As for `COc1cccc2cc(-c3cc(=O)oc4cc(C)c(O)cc34)oc12`, the entry is “inactive”; as for `Oc1c(Cl)cc(Cl)c(Cl)c1Cc1c(O)c(Cl)cc(Cl)c1Cl`, “inactive”; as for `N#Cc1c(N2CCCCC2)nc(N)c2c(N)nc(SCC(=O)O)cc12`, 18.8 µM (active).
